The text below walks through data of the emibetuzumab library of Makowski et al. (2022).

B1: VH:VL chains; a variant is named by its letters at X, in order (parent)
chain 1: QVQLVQSGAEVKKPGASVKVSCKASGYTFTDYXMHWVRQAPGQGLEWMGXVNPNXXXTTYNQKFEGRVTMTTDTSTSTAYMELRSLRSDDTAVYYCARXNXLDXWGQGTTVTVSS
chain 2: DIQMTQSPSSLSASVGDRVTITCSVSSSVSSIYLHWYQQKPGKAPKLLIYSTSNLASGVPSRFSGSGSGTDFTLTISSLQPEDFATYYCQVYSGYPLTFGGGTKVEIK

This is one part of the list. How many sequences the whole screen found active is unknown.

The variants in this assay derive from B1. Nature of the assay: yeast display scFab, FACS + sequencing. Conditions: with MET. In outline:
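Two magnetic rounds on Protein A beads coated with HGFR-Fc, followed by FACS, were used to enrich a yeast surface scFab library mutated in the heavy-chain CDRs. FACS gated the top 50% antigen-positive cells after 3 h labelling at room temperature with 1 nM HGFR-Fc and anti-Myc in PBSB plus 1% milk. Binding to the antigen was scored positive when a sequence occurred in both antigen-positive samples from deep sequencing and negative when it occurred only in the input.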
Regarding YEKGGDVY, the antigen binding call is reported as “no binding”.
With YRKGGAWY, the antigen binding call was “binds”.
With YRAKGAWY, the antigen binding call is recorded as “binds”.
With DGGTNDVD, the antigen binding call is reported as “no binding”.
Regarding DTKAASWV, the antigen binding call is “no binding”.
On to VKGRADSF, for which the antigen binding call is “no binding”.
In the case of VKKESSGF it was “no binding”; in that of YKKGSSLF, “binds”; in that of VKKGSSLF, “binds”.
On to YKERGDVF, for which the antigen binding call is reported as “no binding”.
YRKGGAWV: the antigen binding call was “binds”.
For YRKEAAWV, the antigen binding call was “binds”.
On to YRTADDWV, for which the antigen binding call is listed as “no binding”.
In the case of SAEGGSSA it was “no binding”.
With FGAKTASF, the antigen binding call was “no binding”.
For YRGGSDVA, the antigen binding call is listed as “binds”.
With VRAGDDVA, the antigen binding call is reported as “no binding”.
For the variant YAAGGDVA, the antigen binding call was “no binding”.
With YRAGDDVA, the antigen binding call is listed as “binds”.
For YTAGSDVA, the antigen binding call is recorded as “no binding”.
On to YRAAGDVA, for which the antigen binding call is “binds”.
In the case of VRGGSDVA, the antigen binding call is listed as “no binding”.
For the variant DRGRSDVA, the antigen binding call is listed as “no binding”.
On to YRAETDVA, for which the antigen binding call is “no binding”.
For the variant DAGGGAAV, the antigen binding call is listed as “no binding”.
As to AGGGNDWV, the antigen binding call is “no binding”.
Consider VAAKNDGA, for which the antigen binding call is given as “no binding”.
In the case of VAKENAVA it was “no binding”; in that of YRKGSSLF, “binds”.
Regarding YGKGTSGF, the antigen binding call is given as “no binding”.
On to YRKGSSGF, for which the antigen binding call is on record as “binds”.
In the case of YTRGASWV it was “no binding”; in that of YTKAASWV, “no binding”.
The value for YRGASSWV was “binds”; that for YRGGASWV was “binds”; that for YETTDSWV was “no binding”.
Turning to YAEATDLY, the antigen binding call was “no binding”.
With VTEGDSGV, the antigen binding call is “no binding”.
Regarding VTTGSASF, the antigen binding call is recorded as “no binding”.
In the case of DTEEGDWV it was “no binding”.
YRRGDASD: the antigen binding call is listed as “binds”.
For the variant YRGEGASD, the antigen binding call was “binds”.
On to YRRGSASD, for which the antigen binding call is “binds”.
Consider YRRGSAVD, for which the antigen binding call is given as “binds”.
Consider YTGTSASD, for which the antigen binding call is listed as “no binding”.
For DRRGDASD, the antigen binding call is “no binding”.
On to YTAAADLV, for which the antigen binding call is listed as “no binding”.
In the case of YETEGDVF it was “no binding”; in that of YRRGGASD, “binds”.
Consider DAGGGAVY, for which the antigen binding call is on record as “no binding”.
In the case of YRGKGALA it was “binds”.
In the case of YRKKGDLA, the antigen binding call is recorded as “no binding”.
Take YRKGAALA: the antigen binding call is listed as “binds”.
In the case of YRGRSALA, the antigen binding call is listed as “binds”.
Take YRGKGSLA: the antigen binding call is listed as “binds”.
As to YTGRAALA, the antigen binding call is listed as “no binding”.
The value for VTGTGDGV was “no binding”.
Consider AETKGAVA, for which the antigen binding call is recorded as “no binding”.
In the case of DGGENAGD, the antigen binding call is “no binding”.
Turning to VAGGDAVV, the antigen binding call was “no binding”.
Regarding YRGKSALA, the antigen binding call is “binds”.
As for FRGGGAVS, the antigen binding call is listed as “binds”.
On to FAAGGAWA, for which the antigen binding call is on record as “no binding”.
FAAGGAAS: the antigen binding call is “binds”.
With FAGGGFAV, the antigen binding call is listed as “no binding”.
With FAAGSSGS, the antigen binding call is listed as “no binding”.
Consider FAGTSVGS, for which the antigen binding call was “no binding”.
FREGGAVS: the antigen binding call was “no binding”.
Take FAGGSFAS: the antigen binding call is listed as “binds”.
In the case of FRGGGSVS, the antigen binding call is “binds”.
In the case of DTERDDAV, the antigen binding call is “no binding”.
For DGGTGDVF, the antigen binding call is “no binding”.
The value for FAGGGASD was “no binding”; that for FAGGGAGS was “binds”.
Regarding FAGGGAGA, the antigen binding call is given as “no binding”.
For YTEEGDWV, the antigen binding call is given as “no binding”.
In the case of SAAGGDVA chain 1 L45S, the antigen binding call was “no binding”.
On to YRKGSALD, for which the antigen binding call was “binds”.
For the variant YRKGTAGD, the antigen binding call was “binds”.
For YEKGGAGD, the antigen binding call is given as “binds”.
The value for YEKGGDVD was “no binding”; that for YEGGGDGD was “no binding”; that for YRRANFLD was “no binding”.
In the case of YRKGSAGD it was “binds”; in that of YAGEGDGA, “no binding”; in that of VTTADDWV, “no binding”.
In the case of YKGRGVVV it was “binds”; in that of YKGRGVGV, “binds”.
As to SKEGGVGV, the antigen binding call is on record as “no binding”.
On to YKGKGVGV, for which the antigen binding call was “binds”.
The value for YRGKGVGV was “no binding”; that for YKERDVGV was “no binding”; that for DKGRSVGV was “no binding”.
For the variant AARADDGS, the antigen binding call is recorded as “no binding”.
For SAAGGDGV chain 1 L45S, the antigen binding call is listed as “no binding”.
Take FRERGAGD: the antigen binding call is listed as “binds”.
On to FRERGAGY, for which the antigen binding call is listed as “no binding”.
FGRGGVGD: the antigen binding call is “no binding”.
In the case of FRRGGAVD, the antigen binding call is “binds”.
In the case of FTEEGAGD, the antigen binding call was “no binding”.
On to FTETGAGD, for which the antigen binding call was “no binding”.
FRRGGAGD: the antigen binding call is “binds”.
The value for FRRGGSVD was “binds”; that for VATGDFGV was “no binding”.
With YKTGGALY, the antigen binding call is recorded as “binds”.
Turning to SKGENALY, the antigen binding call is recorded as “no binding”.
As for YKAGGALY, the antigen binding call was “binds”.
In the case of VKTGGDVY, the antigen binding call was “no binding”.
Consider YKKTGDLY, for which the antigen binding call is recorded as “no binding”.
In the case of YETETALY it was “no binding”.
With AARADDAV, the antigen binding call is reported as “no binding”.
The value for YRTGGSGD was “binds”; that for YRTGDSGD was “binds”; that for DATGGAGD was “no binding”.
Turning to DREEGSGD, the antigen binding call was “no binding”.
Take YRTGGAWD: the antigen binding call was “binds”.
On to FATGGSGD, for which the antigen binding call is given as “no binding”.
Consider SETGGAGD, for which the antigen binding call is reported as “no binding”.
With YRTGGAGD, the antigen binding call is on record as “binds”.
As for FTRTNFLS, the antigen binding call is “no binding”.
On to VKEKGDVA, for which the antigen binding call is reported as “no binding”.
Turning to YRAKGSAA, the antigen binding call is on record as “binds”.
In the case of YKARGSAA it was “binds”; in that of YTRAGSAA, “no binding”.
In the case of YAARGSAA, the antigen binding call is “no binding”.
On to YKRRGSAA, for which the antigen binding call is listed as “binds”.
In the case of YRGRSSAA, the antigen binding call is listed as “binds”.
In the case of DAKTDDGV, the antigen binding call was “no binding”.
Take DKEGGDGY: the antigen binding call is reported as “no binding”.
For AREKGSAA, the antigen binding call is “no binding”.
As for YRARSSAA, the antigen binding call was “binds”.
As to YGGGGVAA, the antigen binding call is reported as “no binding”.
In the case of YREKGSAA it was “binds”; in that of YTKRGSAA, “no binding”.
With YGATSSLA, the antigen binding call is on record as “no binding”.
Turning to YTGRGSAA, the antigen binding call is listed as “binds”.
In the case of YGAAGSAA, the antigen binding call is on record as “binds”.
